The list is not random: actives were taken first. Their share in the collection is about 19%.
Shiga inhibitor: Shiga toxin inhibition; Vero cells, Shiga toxin protein synthesis inhibition reporter; 290,000 compounds, 9.2% hits; inhibition, % at 38.7 µM; in the data active = inhibition mostly above about 28%, no sharp cut-off; inactive = mostly below about 43%
Cycloheximide cs: affects cycloheximide protein synthesis inhibition readout, counter-screen; cell reporter, cycloheximide protein synthesis inhibition counterscreen; max response, %; 300,000 compounds, 12% hits; AID 2314; in the data active = max response mostly above about 13%, no sharp cut-off; inactive = mostly below about 14%; also: read at 38.3 µM for the half of the compounds with a filed dose
MARV entry inh: inhibitors of Marburg virus binding or cell entry; Marburg virus pseudotyped entry inhibition, cell reporter; Potency, µM (doses to about 37.8 µM), actives largely listed as inhibitors; 300,000 compounds, 1.8% hits; AID 540276; calls by dose curve; tested in HEK293 cells
Pf growth 96h: inhibits malaria parasite growth, 96 h; P. falciparum luciferase reporter growth, 96 h; Potency, µM (top dose mostly 28.7 µM), usual class: inhibitors; 320,000 compounds, 6.9% hits; AID 504834
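Luminescence readout: decreased luciferase signal marks inhibited growth of reporter-expressing P. falciparum in infected red cells (2% hematocrit, 0.05% parasitemia final), exposed to compound two generations (96 h, 37 C, 5% CO2).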
LASV entry inh: Lassa virus entry inhibition; 300,000 compounds, 1.2% hits; AID 540256; Lassa virus pseudotype entry inhibition, cell reporter; Potency, µM (doses to about 37.9 µM), most hits filed as inhibitors; calls by dose curve; tested in HEK293 cells; also: nearly all actives have a fitted effect of over 50% in size
Pf growth 48h: P. falciparum growth inhibition at 48 hours (one generation); P. falciparum luciferase growth in erythrocytes, 48 h; Potency, µM (doses to about 28.7 µM), most hits filed as inhibitors; 310,000 compounds, 5.9% hits; AID 504832
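In quantitative HTS format, infected erythrocytes bearing luciferase-reporter parasites were treated for a single generation at 37 C. Luminescence after adding detection reagent served as the growth measure.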
A number is an active result; . = inactive; ? = inconclusive; / = not tested or not shown; [ ] = another dose, or the depositor's remark. Unless noted, calls follow the shape of the dose curve; as a rule, active = well fitted inhibition curve with a large enough effect; inconclusive = small, poorly fitted or top-dose-only effect, or another doubt; inactive = no such curve, though single readings can be large or run the other way.

SMILES | Shiga inhibitor | Cycloheximide cs | MARV entry inh | Pf growth 96h | LASV entry inh | Pf growth 48h
O=C(CSc1nccn1-c1ccc(Cl)cc1)Nc1ccc(Cl)c(Cl)c1 | / | / | / | / | . | /
CCc1ccc(C(=O)Nn2c(C)nc3ccccc3c2=O)cc1 | . | . | / | . | / | .
Cc1cccn2c(=O)c3cc(C(=O)NC4CCCC4)c(=N)n(Cc4ccc(F)cc4)c3nc12 | . | . | / | ? | / | ?
Cc1ccc(-c2cc(C(=O)N/N=C/c3ccco3)[nH]n2)cc1 | . | . | . | . | . | 12µM
COc1ccc(N(C(=O)c2ccncc2)S(=O)(=O)c2ccc(F)cc2)cc1 | . | . | / | . | / | .
COc1cc(C(=O)Nc2ccc(NC(=O)c3ccccc3)nc2)cc(OC)c1OC | . | . | ? | . | . | 5.2µM
Cc1ccc(NC(=O)CSc2ccc3nnc(-c4cccnc4)n3n2)cc1 | . | . | / | . | / | .
O=C(CN1C(=O)c2cccnc2Oc2ccc(Cl)cc21)Nc1ccccc1F | . | 12.9 | / | . | / | ?
CCc1ccc(/C(C)=N\Nc2ccc([N+](=O)[O-])cc2)cc1 | . | 19 | ? | 4.1µM | ? | .
Cc1cc(NC(=O)c2ccc(Cl)cc2)no1 | 59 | 32 | ? | . | ? | .
NC(=O)NNC1=Nc2cccc3cccc1c23 | . | . | . | . | . | .
COc1ccc(OCC(=O)NC(=S)N2CCCc3ccccc32)cc1 | 152 | 35 | . | / | ? | ?
COc1ccc(Cl)cc1NC(=O)CN(C)C(=O)c1ccc(OCc2ccccc2)c(OC)c1 | / | / | ? | ? | . | ?
CC(C)(C)OC(=O)N1CCN(C(=O)Nc2ccc3c(c2)OCCO3)CC1 | . | 24 | . | . | . | .
Cc1occc1C(=O)N1CCCC(CO)(Cc2ccc(F)cc2F)C1 (configuration not stated) | . | . | ? | . | . | .
CC(=O)NC12CC3CC(C1)CC(C(=O)N1CCN(S(=O)(=O)c4cccc(F)c4)CC1)(C3)C2 | . | . | . | . | . | ?
CC(C)(C)CC(C)(C)c1ccc(O)c(Cc2ccc(Cl)cc2Cl)c1 | / | / | / | 3.01µM | / | 1.9µM
CC(C)NC[C@@H](O)COc1ccc(CCOCC2CC2)cc1 | / | / | . | / | / | /
CC(=O)N1N=C(c2c(-c3ccccc3)c3cc(Br)ccc3[nH]c2=O)CC1c1ccco1 (configuration not stated) | . | . | / | 5.2µM | / | ?
COc1cc(-c2[nH]ncc2CN2CCN(c3cccc(C)n3)CC2)cc(OC)c1OC | . | . | / | 4.1µM | / | 9.3µM
COc1ccc(NC(=O)c2ccc(Cl)c(S(=O)(=O)N3CC(C)OC(C)C3)c2)cn1 (configuration not stated) | / | / | / | 10µM | / | 8.3µM
CC(=O)c1c(NCCc2ccccc2)nc(=S)n(-c2ccccc2)c1C | . | . | / | . | / | .
CCOc1ccc(S(=O)(=O)N2CCN(C(=O)c3ccncc3)CC2)cc1 | . | . | . | . | . | .
CSc1nc(-c2ccccc2)nn1C(=O)c1ccc(Cl)cc1 | . | 17 | . | ? | ? | .
O=C(COC(=O)CNC(=O)c1ccc(Br)o1)Nc1ccccc1OC(F)F | . | . | . | . | . | .
SMILES | Shiga inhibitor | Cycloheximide cs | MARV entry inh | Pf growth 96h | LASV entry inh | Pf growth 48h
CCOC(=O)C1CCN(C(=O)c2ccc3c(=O)n4nc(Nc5cc(C)ccc5C)sc4nc3c2)CC1 | . | . | / | 2.9µM | . | ?
Nc1ccc2nc(NC(=O)C3CCCCC3)sc2c1 | 104 | 57 | ? | . | . | .
Cc1ccccc1CN1CCN(c2nc3ccccc3s2)CC1 | 63 | 51 | / | . | / | /
O=C(Nc1ccc2c(c1)OCCO2)c1cnn(-c2ccccc2)n1 | / | / | / | . | / | .
Cc1cnc(NC(=O)c2cc3ccccc3o2)s1 | . | 18 | 13µM | . | . | .
CCCCn1c(SCC(=O)N2CCC(C)CC2)nc2ccsc2c1=O | . | . | 8.2µM | . | . | 12µM
CCOc1ccc(-n2c(SCc3ccc([N+](=O)[O-])cc3)nnc2-c2ccc(OC)cc2)cc1 | . | . | ? | 8.3µM | ? | ?
CC1CCN(C(=O)CCl)CC1 | . | . | . | 5.86µM | . | 5.22µM
Cn1c(=O)c2c(c3ccccc31)OC(=O)CC2c1cccc(Cl)c1 (configuration not stated) | / | / | / | / | . | /
Clc1ccc(C2=NCCN2)cc1 | . | . | / | . | / | .
CNC(=S)Nc1ccc(N2CCCC2)c(S(=O)(=O)Nc2ccc(OC)cc2)c1 | / | / | . | / | . | /
CCCN(CCC)CCCNC(=S)Nc1ccc2nc(N3CCCC3)cc(C)c2c1 | . | . | / | ? | / | 1.5µM
COc1ccc(C(=O)/C=C/Nc2ccc(S(=O)(=O)Nc3ncccn3)cc2)cc1 | . | 20 | / | . | / | .
COc1ccc(-n2c(COc3cccc(C)c3)nnc2SCC(=O)NCc2ccco2)cc1 | 35 | 30 | . | . | ? | ?
COc1ccccc1NC(=O)COC(=O)C1CC2CCCC(C1)C2=O (configuration not stated) | / | / | . | / | . | /
CN1CCC(N(C)C(=O)CNC(=O)c2ccc(C(C)(C)C)cc2)CC1 | . | . | . | . | / | .
O=c1cc(-c2ccccc2Cl)oc2cc(O)cc(O)c12 | 94 | 46 | ? | . | ? | .
COc1cc(/C=C/C(=O)OCC(=O)NC2CC2)cc(S(=O)(=O)N2CCc3ccccc32)c1OC | . | . | ? | ? | ? | ?
CN(C)/C=N/c1c(C(=O)NCc2ccccc2)nnn1Cc1ccccc1 | . | . | . | . | . | 2.6µM
Cc1ccccc1NC(=O)c1ccc(CSc2ncccn2)cc1 | . | . | . | ? | . | .
O=C(COc1ccc(F)cc1)Nc1ccccc1N1CCOCC1 | / | / | . | ? | . | .
CCOC(=O)C1=C(N)Oc2cc(C)n(CCc3ccc(OC)c(OC)c3)c(=O)c2C1c1cccnc1 (configuration not stated) | . | . | ? | 10µM | ? | 2.3µM
O=C(CSc1ncnc2sc3c(c12)CCCC3)c1ccccc1 | . | . | . | . | . | .
CC(C)(C)NC(=O)COC(=O)c1ccccc1Nc1ccc(SC(F)F)cc1 | 67 | 55 | ? | ? | ? | ?
